Assay outcomes deposited in PubChem by several laboratories.
Shown are actives, neighbours in structure and some others; about 3.6% of the full set was active somewhere.
APOBEC3G inh: inhibitors of human APOBEC3G DNA deaminase; Q9HC16; recombinant A3G, ssDNA deamination FAM/TAMRA fluorescence; inhibition, % at 20 µM; hit rate 0.28% among 330,000; AID 493012;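 active = inhibition of at least 40% at 20 µM, with no more than 30% in the related APOBEC3A deaminase screen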;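 also: plate controls were DMSO wells with A3G for no effect and wells lacking A3G enzyme for full effect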
Target sequence (Q9HC16 whole entry, looked up): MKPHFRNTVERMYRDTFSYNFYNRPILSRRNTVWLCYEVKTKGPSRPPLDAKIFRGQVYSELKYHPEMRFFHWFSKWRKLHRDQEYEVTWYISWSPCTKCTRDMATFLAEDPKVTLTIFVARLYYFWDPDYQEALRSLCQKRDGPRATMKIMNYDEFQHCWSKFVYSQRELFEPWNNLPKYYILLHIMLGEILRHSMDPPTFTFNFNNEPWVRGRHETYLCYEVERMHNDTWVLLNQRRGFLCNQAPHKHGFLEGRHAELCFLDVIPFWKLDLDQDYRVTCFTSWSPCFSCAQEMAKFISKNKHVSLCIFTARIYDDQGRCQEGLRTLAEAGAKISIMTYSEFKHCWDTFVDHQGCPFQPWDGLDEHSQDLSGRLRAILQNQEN
PHOSPHO1 block: inhibitors of human PHOSPHO1 phosphatase | hit rate 1.1% among 290,000 | recombinant PHOSPHO1, absorbance phosphatase assay | AID 1565 | inhibition, % at 13.3 µM | Q8TCT1; in the data active = inhibition above about 60%
MITF TRPM1 HTS: MITF TRPM1 promoter activation in melanoma cells; activation, % at 12.5 µM; hit rate 0.75% among 300,000; AID 588334; SK-MEL-5 TRPM1-promoter luciferase, 24 h; % of positive control, neutral wells = 0;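 active = mean activation of at least 80% with every replicate also reaching 80%; inconclusive = mean reaches 80% but some replicate falls short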;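 also: 0% = neutral control wells and 100% = parthenolide positive control wells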
esBAF inh: inhibitors of esBAF chromatin remodeling in mouse ES cells | Bmi1-luciferase knock-in reporter, 24 h; 100% = twice the neutral-well signal | reporter increase, % at 12.5 µM | hit rate 2% among 350,000; in the data active = activation above about 40%; inconclusive = no clear call, values can overlap the other calls;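 also: 0% = median of the plate's neutral control wells and 100% = double that signal; a rise in the Bmi1 reporter signal indicates esBAF inhibition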
Wnt act: Wnt/beta-catenin pathway activation; Wnt/beta-catenin reporter cell assay, activator, plate reader; hit rate 1.2% among 300,000; AID 743398; activation, % at 9.35 µM; in the data active = activation above about 30%, passing the limit was not always enough; inconclusive = no clear call, values can overlap the other calls;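 also: 0% = neutral control wells and 100% = positive control wells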
A3A deaminase: human APOBEC3A DNA deaminase inhibition; P31941; recombinant A3A, FAM/TAMRA ssDNA deamination fluorescence; inhibition, % at 20 µM; hit rate 0.41% among 330,000; AID 493011;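 active = at least 40% inhibition at 20 µM here, with at most 30% in a related deaminase screen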;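 also: plate controls were A3A with DMSO for no effect and wells lacking A3A enzyme for full effect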
Target sequence (P31941 whole entry, looked up): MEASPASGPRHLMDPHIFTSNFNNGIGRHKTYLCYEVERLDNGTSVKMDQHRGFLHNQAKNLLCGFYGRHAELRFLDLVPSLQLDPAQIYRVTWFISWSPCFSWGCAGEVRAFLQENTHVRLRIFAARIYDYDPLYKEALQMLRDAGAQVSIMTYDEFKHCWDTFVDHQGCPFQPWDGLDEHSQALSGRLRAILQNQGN
APOBEC3G confirm: confirmation of human APOBEC3G DNA deaminase inhibitors; shares compounds with APOBEC3G inh; recombinant A3G ssDNA deaminase, UDG/FAM-TAMRA fluorescence; inhibition, % at 20 µM; hit rate 72% among 890;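 active = inhibition reaching a set limit in any replicate at 20 µM, the limit being 80% of the first screen's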
UDG A3G counter: inhibits E. coli UDG, flagging false APOBEC3G inhibitors. shares compounds with APOBEC3G inh. UDG counterscreen, FAM/TAMRA oligo fluorescence. inhibition, % at 20 µM. 710 tested, under 10 active;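 active = compounds giving 40% or more inhibition at 20 µM in any one of the three replicates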;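 also: plate controls were DMSO wells with UDG and oligo for no effect and DMSO wells lacking both for full effect; inhibitors lower the FAM signal released by uracil excision and alkaline cleavage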
Ring1 derepress: de-represses Ring1 in mouse ESCs, confirming esBAF inhibition; shares compounds with esBAF inh; mouse ESC E14, Ring1 mRNA RT-qPCR fold change; fold change at 33 µM; 550 tested, under 10 active; AID 743176;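 active = Ring1 gene expression raised more than 2-fold over untreated cells in both replicates at either tested dose; inconclusive = only one replicate above 2-fold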;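 also: Ring1 transcript normalised to actin housekeeping signal by TaqMan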
esBAF Fgf4 qPCR: confirmation of esBAF inhibitors: Fgf4 repression in mouse ESCs | shares compounds with esBAF inh | mouse ESC E14, Fgf4 mRNA qPCR fold change; hits give low values | Fgf4 expression fold change at 33 µM | hit rate 4% among 550;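 active = Fgf4 expression under 0.8 fold of control in both repeat measurements at one or both tested doses; inconclusive = under 0.8 fold in just a single repeat measurement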;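 also: Fgf4 transcript normalised to actin in duplex TaqMan qPCR; cells exposed to compound for 24 h before lysis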
esBAF Bmi1 qPCR: de-represses Bmi1 in mouse ESCs, confirming esBAF inhibition | fold change at 33 µM | mouse ESE14 ES cells, Bmi1 mRNA qPCR fold; hits give high values | shares compounds with esBAF inh | 550 tested, under 10 active;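 active = Bmi1 expression fold change above 6 at either tested concentration, seen in replicate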;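 also: higher fold means more Bmi1 de-repression and stronger esBAF inhibition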
A549 tox SP: cytotoxicity in A549 cells. cell viability change % (negative = cytotoxic), % at 25 µM, hits read low. shares compounds with esBAF inh. plate reader. 550 tested, under 10 active. AID 743188; call rule not given here
HepG2 cytotox SP: HepG2 cell cytotoxicity at single point; shares compounds with esBAF inh; plate reader; hits give low values; activity change, negative = inhibition, % at 25 µM; hit rate 4% among 550; AID 743189; in the data active = activity change below about -50%
HEK293 cytotox SP: kills or reduces viability of HEK293 cells; shares compounds with esBAF inh; HEK293 cytotoxicity, plate reader; activity change, negative = inhibition, % at 25 µM, hits read low; hit rate 3% among 550; in the data active = activity change below about -38%, passing the limit was not always enough
* = called active by the depositor; ? = inconclusive; nt = no result shown.

SMILES	APOBEC3G inh	PHOSPHO1 block	MITF TRPM1 HTS	esBAF inh	Wnt act	A3A deaminase	Ring1 derepress	esBAF Fgf4 qPCR	esBAF Bmi1 qPCR	A549 tox SP	HepG2 cytotox SP	HEK293 cytotox SP	others
C[C@@H]1CN([C@@H](C)CO)C(=O)c2cc(NC(=O)c3ccccc3)ccc2O[C@@H](C)CCCCO[C@H]1CN(C)Cc1ccncc1	nt	nt	nt	-2	nt	nt	nt	nt	nt	nt	nt	nt
Cc1noc(C)c1S(=O)(=O)N(C)C[C@H]1OCCCC[C@@H](C)Oc2ccc(NS(=O)(=O)c3ccccc3)cc2C(=O)N([C@@H](C)CO)C[C@H]1C	nt	nt	nt	-1	nt	nt	nt	nt	nt	nt	nt	nt
COc1ccc(C(=O)N2CCc3ccccc32)cc1	-4	9	nt	68*	6	-3	0.97	0.88	1.5	-4	-9	-6
CCN(C(=O)CN1C(=O)S/C(=C\C=C\c2ccccc2)C1=O)C1CCS(=O)(=O)C1 (stereo not drawn)	-1	38	11	55*	4	-2	0.97	?	2	-1	-27	4
Clc1cccc(-c2nn3c(-c4ccncc4)nnc3s2)c1	nt	10	nt	nt	nt	nt	nt	nt	nt	nt	nt	nt
Cc1cccc(N2C(=O)CSC2c2cccnc2)c1 (stereo not drawn)	-7	4	2	-10	-4	-1	nt	nt	nt	nt	nt	nt
CC(C)NC(=O)N1[C@H](CO)[C@@H]2c3ccccc3NC[C@@H]21	nt	nt	nt	-9	nt	nt	nt	nt	nt	nt	nt	nt
CC(C)(C)C(=O)N1CCN(c2nc3ccc(Br)cc3s2)CC1	-1	22	45	93*	3	2	1.1	1	1.7	-3	10	-27
C[C@@H]1CN([C@H](C)CO)C(=O)c2cccc(NS(=O)(=O)c3cn(C)cn3)c2O[C@@H]1CN(C)C(=O)NC1CCCCC1	nt	nt	nt	-6	nt	nt	nt	nt	nt	nt	nt	nt
CNc1oc(/C=C/c2ccccc2)nc1C#N	4	11	60	nt	nt	6	nt	nt	nt	nt	nt	nt
Cn1c(/C=C/c2ccc(Br)cc2)nc2ccccc2c1=O	-4	18	79	74*	17	2	1.3	?	1.6	6	6	9
Clc1ccc(N/N=C/c2cccnc2)cc1	40*	-18	?	70*	nt	-1	1.1	0.96	1.8	0	-11	-12	APOBEC3G confirm=0;UDG A3G counter=1
O=C(O)c1ccc2noc(-c3ccccc3)c2c1	2	-10	53	82*	nt	6	1.1	?	1.5	3	9	2
C[C@H](O)C#Cc1cnc2c(c1)C(=O)N([C@H](C)CO)C[C@@H](C)[C@@H](CN(C)C(=O)CN(C)C)O2	nt	nt	nt	-4	nt	nt	nt	nt	nt	nt	nt	nt
O=C(Nc1ccc(F)cc1)c1ccccc1F	-2	-9	82*	85*	22	0	1.3	1	1.6	-11	-3	-16
CCCN1C[C@H](C)[C@H](OC)CN(C)C(=O)c2ccc(NC(=O)Nc3ccccc3F)cc2OC[C@H]1C	nt	nt	nt	0	nt	nt	nt	nt	nt	nt	nt	nt
Cc1cnc(C(=O)OCc2ccc(Br)cc2)cn1	-9	45	7	4	-1	2	nt	nt	nt	nt	nt	nt
NCc1cccc(-n2cccn2)c1	1	-34	5	3	nt	2	nt	nt	nt	nt	nt	nt
Cc1ccc(OCc2cc(C(=O)N(C)CCc3ccccn3)no2)cc1C	1	17	73	87*	22	-3	1	1	1.2	-6	-23	-12
CC(C)NC(=O)Nc1ccc2c(c1)C(=O)N([C@H](C)CO)C[C@H](C)[C@@H](CN(C)Cc1ccc(C(=O)O)cc1)O2	nt	nt	nt	-3	nt	nt	nt	nt	nt	nt	nt	nt
O=C(Nc1ccc(Cl)c(Cl)c1)Nc1ccccc1O	8	13	nt	74*	10	-4	1.7	?	1.7	5	-5	4
O=C(N/N=C/c1ccccc1)c1ccc(NC(=O)c2ccc(F)cc2)cc1	3	20	12	58*	1	2	1.2	1.1	1.2	7	8	0
COc1ccc(C)c2sc(=NC(=O)c3cccc(N4C(=O)CCC4=O)c3)n(C)c12	-3	2	55	76*	0	1	1.5	0.98	1.6	-9	-19	2
CCOc1cc(C2NC(=O)NC(C)=C2C(C)=O)cc(Cl)c1OCC(=O)O (stereo not drawn)	1	-7	2	-3	nt	1	nt	nt	nt	nt	nt	nt
CC1CCc2c(sc(NC(=O)c3cccn3C)c2C(N)=O)C1 (stereo not drawn)	1	nt	37	71*	8	3	1.1	1	1.5	-11	-17	-19
SMILES	APOBEC3G inh	PHOSPHO1 block	MITF TRPM1 HTS	esBAF inh	Wnt act	A3A deaminase	Ring1 derepress	esBAF Fgf4 qPCR	esBAF Bmi1 qPCR	A549 tox SP	HepG2 cytotox SP	HEK293 cytotox SP	others
COC(=O)c1ccc2[nH]c(C(C)(C)O)c(C)c2c1	-9	4	75	57*	20	-4	1.4	1	1.4	-1	-14	-4
C[C@H](CO)N1C[C@H](C)[C@@H](CN(C)Cc2ccc(-c3ccccc3)cc2)Oc2ccc(NC(=O)c3ccncc3)cc2CC1=O	nt	nt	nt	-1	nt	nt	nt	nt	nt	nt	nt	nt
CC(=O)c1ccc(NC(=S)N2CCCC(CO)C2)cc1 (stereo not drawn)	-2	-1	14	nt	10	-1	nt	nt	nt	nt	nt	nt
O=C1N=C(N2CCCCC2)S/C1=C\c1ccccc1F	-4	23	nt	57*	9	-2	1.4	?	1.7	4	-8	-4
COc1ccccc1NC(=O)CSc1nnc(CNC(=O)c2ccco2)n1C	-10	40	7	-1	-1	-2	nt	nt	nt	nt	nt	nt
O=C(NCCO)c1cccc(-c2cnc3c(Nc4cccc(OC(F)(F)C(F)F)c4)nccn23)c1	nt	nt	nt	71*	0	nt	1.2	?	2.4	10	-20	-2
CCCCc1nc2cc(C(=O)N3CCN(c4nc(C)cnc4C)CC3)ccc2o1	1	-2	?	64*	4	-2	1	0.91	1.1	-8	0	-22
C[C@@H]1CN([C@@H](C)CO)S(=O)(=O)c2ccc(C#CCN(C)C)cc2O[C@@H]1CN(C)C(=O)c1ccccc1F	nt	nt	nt	5	nt	nt	nt	nt	nt	nt	nt	nt
Cc1cc(Cl)ccc1OCc1nnc(-c2ccccc2C)o1	-3	nt	116*	99*	41*	0	0.89	0.93	1.4	-10	-24	4
CCCC1=[N+](CC(=O)c2ccccc2)CCn2c(C)ccc21	-9	19	-22	nt	7	-7	nt	nt	nt	nt	nt	nt
